Source: PubChem (several laboratories)
aSyn 5UTR inh = MLPCN primary screen, SNCA 5' untranslated region. alpha-synuclein 5'UTR reporter, inhibitor activity. inhibition, % (tested at 7.5 µM). 0.82% of 300,000 active; in the data active = inhibition above about 60%;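 note: H4 neuroglioblastoma cells stably carrying SNCA 5'UTR luciferase fusion; 0% = DMSO wells and 100% = positive control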
BaF3 tox = parental Ba/F3 cell viability inhibition, counter-screen for JAK2V617F inhibitor project, murine pro-B, CellTiter-Glo luminescence; CellTiter-Glo ATP luminescence; inhibition, % at 5.6 µM; 1.1% of 220,000 active; AID 1486, 2009;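 active = inhibition above a per-campaign cutoff, the mean inhibition of all tested compounds plus 3 SD, cut at about 27% in these data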;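 note: 0% = DMSO wells and 100% = JAK Inhibitor I control wells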
KLF5 inh = KLF5 expression inhibitors, primary screen, DLD-1 cells, luminescence; DLD-1 KLF5 promoter-luciferase reporter; inhibition, % at 5 µM; 0.23% of 290,000 active;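 active = inhibition above a per-plate limit of that plate's mean compound inhibition plus 3 SD, cut at about 60% in these data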;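 note: 0% = DMSO wells and 100% = LY294002 at 200 µM; higher means less KLF5 promoter-driven luciferase light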
Ba/F3 V617F tox = reduced viability of JAK2V617F-dependent Ba/F3 cells, primary screen, JAK2V617F inhibitor project, cell-based, Ba/F3 EpoR-JAK2V617F, luminescence; ATP luminescence; inhibition, % at 5.6 µM; 1.1% of 220,000 active; AID 1446, 2008;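 active = inhibition above the campaign mean plus 3 SD over all tested compounds, cut at about 24% in these data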;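 note: cytokine-independent growth of Ba/F3 cells driven by EpoR plus mutant JAK2; 0% = DMSO-treated cells and 100% = JAK inhibitor I control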
APP 5UTR inh = inhibitors of APP translation via 5'UTR reporter, primary screen, APP 5'UTR luciferase, SH-SY5Y cells; SH-SY5Y APP 5'UTR-luciferase reporter, luminescence; inhibition, % at 2 µM; 0.82% of 190,000 active;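 active = inhibition above a set limit, derived from the sample mean plus 3 SD, cut at about 45% in these data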
IEC-6 tox = cytotoxicity in IEC-6 intestinal epithelial cells, primary screen, cytotoxicity control for KLF5 inhibitor project, cell-based, luminescence; AID 1825, 2009; IEC-6 cytotoxicity, luminescence viability; inhibition, % at 5 µM; 0.78% of 290,000 active;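 note: 0% = plate median of test compound wells and 100% = cytotoxic reference compound wells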
IEC-6 tox confirm = cytotoxic compounds in IEC-6 epithelial cells, confirmation, cytotoxicity control, cell-based, luminescence; shares compounds with IEC-6 tox; IEC-6 rat intestinal epithelial viability; inhibition, % at 5 µM; 63% of 1,900 active; AID 1907, 2009;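 note: 0% = vehicle and 100% = reference cytotoxic drug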
* = called active by the depositor; . = no result given. The list is not random: actives were taken first. Their share in the collection is about 2.1%. Cut-off read from the data, not from the text of the source, unless noted: active = inhibition above about 22%; inactive = the rest.

SMILES | aSyn 5UTR inh | BaF3 tox | KLF5 inh | Ba/F3 V617F tox | APP 5UTR inh | IEC-6 tox | IEC-6 tox confirm
CN(C)S(=O)(=O)c1ccc(C(=O)NCCC(=O)N2CCCC2)cc1 | -25.5 | . | -7.7 | . | . | 2.2 | .
O=C(Nc1ccccc1N1CCN(C(=O)c2ccccc2)CC1)c1cc2ccccc2o1 | . | 2.6 | 7.1 | -5.4 | -1.0 | -3.9 | .
CCn1cc(C(=O)NCC(OC)OC)c(=O)c2cc(S(=O)(=O)N3CCC(C)CC3)ccc21 | 5.7 | . | 16.1 | . | . | 31.7* | 24.8*
Clc1ccc2nc(COc3ccccc3)[nH]c2c1 | -150.7 | . | -115.8 | . | . | 27.4* | 11.8
Cc1nn(Cc2noc(C(=O)NC3CCC(C)CC3)n2)c(C)c1Br (centres undefined) | 15.6 | . | -16.0 | . | . | 35.2* | 23.8*
COc1ccc(OC)c(/C=N\NC(=O)c2ccc(-c3ccccc3)cc2)c1 | . | . | -17.5 | . | . | 5.3 | .
COc1cccc(CN2C(=O)C3(C(C#N)=C(N)OC4=C3C(=O)CCC4)c3ccccc32)c1 (centres undefined) | 62.7* | 89.1* | -9.0 | 71.9* | -9.0 | 59.1* | 54.4*
COc1ccccc1NS(=O)(=O)c1ccc(-c2cc(C)no2)s1 | -101.8 | . | 27.1 | . | . | 39.7* | 16.6
O=c1oc2ccccc2c(Nc2cccc3cccnc23)c1[N+](=O)[O-] | -19.3 | 6.2 | -6.9 | 2.0 | -15.5 | 61.4* | -5.9
CCOc1ccccc1OCCC(=O)NNC(=O)Cn1nc(C)cc1C | 5.9 | . | . | . | . | . | .
CCOC(=O)CSC1=C(C#N)C(c2ccc(C)s2)CC(=O)N1 (centres undefined) | 40.6 | 77.5* | 52.7 | 81.1* | 91.4* | 74.9* | 52.5*
CNc1ccccc1C(C)(C)c1cc(-c2cccc([N+](=O)[O-])c2)no1 | 37.1 | 14.3 | 31.1 | 6.7 | -25.4 | 4.4 | .
O=c1[nH]c(COc2ccccc2)nc2ccccc12 | -69.7 | . | -115.2 | . | . | 2.6 | .
CCS(=O)(=O)c1ncc(Cl)c(C(=O)Nc2ccc(S(=O)(=O)N3CCC(C)CC3)cc2)n1 | 65.1* | . | 42.9 | . | . | 95.9* | 7.9
Cc1ccc2nc3cc([N+](=O)[O-])cc([N+](=O)[O-])c3cc2c1 | . | 7.4 | -32.3 | 0.9 | 62.5* | -2.2 | .
O=C1C(NS(=O)(=O)c2ccc(Br)cc2)=C(N2CCCCC2)C(=O)c2ccccc21 | 25.6 | . | -35.9 | . | . | 1.1 | .
Cc1ccc2nc(-c3ccc(O)c(O)c3)cn2c1 | 22.4 | . | -62.6 | . | . | 18.9 | .
COC(=O)c1[nH]c2c(c1C)C(=O)CC(c1cccs1)C2 (centres undefined) | 84.6* | 81.8* | 45.2 | 79.0* | 95.1* | 84.1* | 50.4*
O=C(N=Nc1c(O)[nH]c2ccc(Br)cc12)c1ccccc1-n1cccc1 | . | 77.0* | 42.3 | 76.8* | 91.6* | 55.1* | 53.5*
CC(Oc1ccc(-c2ccccc2)cc1)C(=O)N/N=C/c1cccnc1 (centres undefined) | 5.6 | . | -19.6 | . | . | 0.4 | .
Cc1ccc2ccc3ccc(C)nc3c2n1 | 72.0* | . | 51.0 | . | . | 90.6* | 37.1*
O=C(Nc1ccc(Cl)cn1)c1cccc2ccccc12 | -18.2 | . | -3.1 | . | . | 43.8* | 24.8*
C/C(=N\NC(=O)CN1CCCCC1)c1cccc([N+](=O)[O-])c1 | -93.1 | . | . | . | . | . | .
COCCn1c(SC(C)C(=O)Nc2ncc(Cl)cc2Cl)nc2ccccc21 (centres undefined) | 14.7 | 3.1 | 28.6 | 0.2 | 1.7 | 24.4* | 27.5*
Cc1ccc(N2CC(C(=O)N3CCCCCC3)CC2=O)cc1 (centres undefined) | 1.2 | . | -24.6 | . | . | -6.0 | .
SMILES | aSyn 5UTR inh | BaF3 tox | KLF5 inh | Ba/F3 V617F tox | APP 5UTR inh | IEC-6 tox | IEC-6 tox confirm
COc1cc(/C=N/Nc2nc(C)nc3c2cnn3-c2ccccc2)ccc1O | -13.8 | 51.4* | 11.0 | 45.5* | 50.1* | 31.6* | 8.6
Cc1ccc(CSCC(=O)Nc2ccccc2C(=O)O)cc1 | -93.8 | . | -100.6 | . | . | 28.9* | 24.8*
CCOC(=O)c1ccccc1NC(=O)Cn1c(-c2nonc2N)nc2ccccc21 | 73.0* | 75.0* | 45.5 | 78.9* | 94.4* | 76.7* | 52.4*
CCc1ccc(C2=NN(CCC(=O)NC(C)c3ccc4c(c3)OCCO4)C(=O)CC2)cc1 (centres undefined) | 0.1 | 1.7 | 20.7 | 2.8 | -12.3 | 2.8 | .
CC(=O)c1sc2nc(-c3cccs3)ccc2c1N | -272.1 | 3.9 | -27.3 | 0.8 | -74.3 | -0.1 | .
CCCCOc1ccc(C)cc1CN(CCO)CCO | -3.6 | 4.0 | -30.1 | 0.8 | -13.2 | 2.0 | .
Cc1cc(C)n(-c2nc(NCCCN(C)C)c3c4c(sc3n2)CCCC4)n1 | -36.4 | 1.4 | -19.8 | 4.5 | . | 7.6 | .
O=[N+]([O-])c1ccc(-n2nnnc2-c2ccccc2)c([N+](=O)[O-])c1 | -1.8 | 29.6* | -37.0 | 68.5* | -3.6 | 32.0* | 5.0
COc1ccc(S(=O)(=O)Oc2ccccc2C(=S)N2CCOCC2)cc1 | 0.5 | . | -16.5 | . | . | -1.1 | .
COCCOC(=O)c1[nH]c2c(c1C)C(=O)CC(c1ccccc1)C2 (centres undefined) | 77.7* | 74.9* | 45.1 | 73.9* | 92.0* | 83.5* | 56.0*
COc1ccc(NC(=O)CCc2nnc3ccc(N4CCN(c5cccc(OC)c5)CC4)nn23)cc1 | -3.2 | . | -18.0 | . | . | -1.2 | .
O=C(Nc1nnc(-c2ccc(F)cc2)o1)c1ccc(S(=O)(=O)N2CCOCC2)cc1 | 38.7 | . | 59.3 | . | . | 39.9* | 12.6
Cc1ccc(CSc2nnc(SCC(=O)N/N=C/c3c[nH]c4ccccc34)s2)cc1 | 13.5 | 8.6 | -17.1 | 3.7 | 36.5 | 5.7 | .
c1ccc(N2CCN(c3nc4cc5c(cc4s3)OCCO5)CC2)cc1 | -156.8 | -1.0 | -99.9 | -4.1 | -49.1 | -5.2 | .
O=c1cnn(Cc2ccc(F)cc2)c2ccccc12 | 7.4 | . | 7.2 | . | . | 4.0 | .
CC(CN1C(C)CCCC1C)OC(=O)c1ccc(F)cc1 (centres undefined) | 20.3 | . | -18.6 | . | . | -5.9 | .
Cc1cnc(NC(=O)CC(C)c2ccccc2)s1 (centres undefined) | -196.5 | . | 28.2 | . | . | 33.1* | 23.3*
OCC[n+]1ccc(/C=C/c2c[nH]c3ccccc23)cc1 | -12.2 | 84.4* | 6.3 | 90.2* | 16.4 | 56.3* | 5.0
COc1ccc(CNc2ncnc3cc(OC)c(OC)cc23)cc1OC | 5.4 | 9.8 | -15.9 | 5.1 | 11.5 | 7.2 | .
O=C(COC(=O)CN1C(=O)c2ccccc2C1=O)NC1CCCCC1 | -28.8 | . | -1.5 | . | . | 3.3 | .
CC(=O)Nc1ccc(OCC(=O)NC(C)C(C)C)cc1 (centres undefined) | -4.5 | 2.4 | -19.3 | 0.1 | -21.7 | 4.4 | .
Cc1ccsc1/C=N/NC(=O)c1cc(-c2ccncc2)nc2ccccc12 | 67.4* | 75.5* | 61.2 | 70.6* | 93.8* | 72.4* | 57.8*
CCOc1cc(NC(=O)c2ccco2)c(OCC)cc1NC(=O)c1ccco1 | -9.4 | . | 5.8 | . | . | -7.3 | .
